PubChem BioAssay (NCI)
The panel holds about 83,000 compounds, 20% with a hit somewhere; the sample as a whole holds those more often.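 Negative percent growth values reflect cell death: -40 means 40% of the cells present at the start died, and -100 means all died.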 A number with no mark means an inactive call. Active and inactive are the calls of the source. The calls were made as follows: active = growth percent below 10; inactive = the rest.

Experiments:
Experiment in all cases: NCI-60 one-dose screen, 48 h (100 = growth as untreated, 0 = no growth, -100 = all killed)
Settings in all cases: 10 µM unless noted
[1] = system: NCI-H23 lung
[2] = system: NCI-H226 lung
[3] = system: NCI-H322M lung
[4] = system: HOP-62 NSCLC
[5] = system: NCI-H460 lung
[6] = system: NCI-H522 lung
[7] = system: A549/ATCC NSCLC
[8] = system: 786-0 renal
[9] = system: COLO 205 colon
[10] = system: DU-145 prostate
[11] = system: K-562 leukemia
[12] = system: MALME-3M melanoma
[13] = system: MDA-MB-231 breast
[14] = system: RXF 393 renal
[15] = system: SF-268 CNS
[16] = system: SF-295 CNS
[17] = system: SF-539 CNS
[18] = system: UACC-257 melanoma
[19] = system: M14 melanoma
[20] = system: HCT-15 colon

Compound | growth [1] [%] | growth [2] [%] | growth [3] [%] | growth [4] [%] | growth [5] [%] | growth [6] [%] | growth [7] | growth [8] | growth [9] [%] | growth [10] [%] | growth [11] [%] | growth [12] [%] | growth [13] [%] | growth [14] [%] | growth [15] [%] | growth [16] | growth [17] [%] | growth [18] [%] | growth [19] [%] | growth [20] [%]
COc1ccc(OC)c(/C=C/c2nc(=S)n(-c3ccc(Cl)cc3)[nH]2)c1 | 48.7 | 73.3 | 100 | 69.7 | 38.9 | 82.1 | 66.3% | 58.9% | 104 | 87.6 | 22.4 | 29.8 | 87.2 | 51.9 | 73.7 | 31.2% | 39.5 | 77.6 | 31 | 41.2
O=C1c2ccccc2C(=O)c2c1cccc2-n1nnc2ccccc21 | 106 | 103 | 118 | 101 | 111 | 86 | 116% | 106% | 116 | 108 | 95.6 | 132 | 125 | 111 | 103 | 120% | 112 | 127 | 127 | 102
O=C(CCc1nnc(Cn2cncn2)o1)c1nc2ccccc2[nH]1 | 102 | 101 | 115 | 103 | 108 | 95.5 | 105% | 104% | 124 | 109 | 104 | 92 | 98.7 | 121 | 105 | 103% | 103 | 112 | 111 | 102
COc1ccc(C2CC(c3ccc(OC)c(OC)c3)=NN2C(=O)c2cc(OC)c(OC)c(OC)c2)c(OC)c1 (stereo not given) | 92.6 | 76.4 | 94.8 | 76.1 | 78.5 | 33.9 | 82.8% | 66.8% | 63.9 | 101 | 51.3 | 86.7 | 90.3 | 48.6 | 82 | 31% | 64.4 | 61.7 | 63.9 | 67.4
COc1cc(C2CC(=O)Nc3c2cc(Br)c2ccccc32)cc(Br)c1OC (stereo not given) | 58.8 | 27.1 | 40.7 | 24 | 10.9 | 21.3 | 3.52% (active) | 0.846% (active) | 37.1 | 64.7 | 20.2 | 39.9 | 28 | 35.8 | 55.4 | -31.3% (active) | 74.4 | 73.4 | 48.2 | 39.6
O=C(CCc1nnc(SCc2ccccc2)s1)c1nc2ccccc2[nH]1 | 96.4 | 102 | 92.9 | 105 | 105 | 84.4 | 86.3% | 91.2% | 117 | 107 | 80.2 | 83.8 | 77.9 | 108 | 100 | 92.1% | 109 | 111 | 108 | 81
O=C1CC(C(F)(F)F)=NN1C(=O)c1nn(-c2ccc(Cl)cc2)cc1O | 101 | 79.8 | 15.6 | 70.2 | 71.2 | 89.9 | 91.2% | 97.7% | 125 | 83.6 | 96.7 | 146 | 81.9 | 78.1 | 56.7 | 81.3% | 82.7 | 111 | 88.4 | 69.9
CCc1[nH]nc(-c2ccc(OC)cc2)c1-c1ccccc1OCCN(CC)CC | 91.4 | 94.9 | 97.7 | 84.6 | 103 | 114 | 93.2% | 74.7% | 77 | 102 | 88.4 | 95.5 | 99.2 | 79.3 | 89 | 85.7% | 99 | 97.9 | 87.1 | 105
